Our source for the growth inhibition, inhibition and outcome values is PubChem BioAssay.

Molecules are shown by their SMILES. Values without a mark were called inactive. For part of these data: Measured potencies and affinities stand elsewhere. Calls of active or inactive are those of the source. Unless noted, the rule behind the calls is not given here.

A short description of assay [1]: antimalarial activity against Dd2 strain (AID 2302;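 active = growth inhibition above 50% at the single 2 µM test dose, taken to imply half-maximal potency below 2 µM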;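 note: 0% = DMSO untreated growth and 100% = chloroquine plus artemisinin killed control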). The following applies: P. falciparum Dd2 in RBCs, LDH growth readout, 72 h; at 2 µM; stronger effect = higher value.
Assay [2] in a line: HepG2 cytotoxicity, primary screen, cytotoxicity control for P. falciparum antimalarial project, cell-based, ATP luminescence (AID 2303;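 active = inhibition above 50%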;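 note: 0% = DMSO wells and 100% = digitonin-killed cells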). The following applies: HepG2 viability, 24-48 h, at 10 µM, stronger effect = higher value.
Assay [3] concerns the target L-lactate dehydrogenase (Plasmodium falciparum (isolate CDC / Honduras)) (UniProt Q27743). Kind of assay: PfLDH activity inhibition – cell lysate, 3D7 strain, counter-screen for P. falciparum growth inhibition project (AID 2304).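 Note: 0% = vehicle and 100% = reference inhibitor.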 The following applies: P. falciparum 3D7 crude extract, LDH APAD/NBT absorbance; at 2 µM; stronger effect = higher value. For orientation: Counterscreens check selectivity or assay interference.

Assay [4] is described as follows: inhibition of 3D7 malaria parasite growth – strain 3D7 (AID 2306).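 Note: 0% = DMSO wells and 100% = chloroquine plus artemisinin control wells.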 The following applies: P. falciparum 3D7 erythrocytic growth, LDH absorbance, 72 h; at 2 µM; stronger effect = higher value.
For assay [5], the target named is Calcium-dependent protein kinase 1 (Plasmodium falciparum (isolate 3D7)) (UniProt P62344). The assay is described as follows: PfCDPK1 kinase inhibitors, biochemical, TCAMS library (AID 1159585; cut-off not given, nearly all actives have IC50 up to about 0.98 µM;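 note: inhibitors leave more ATP so luminescence rises with inhibition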). The following applies: recombinant PfCDPK1, Kinase-Glo ATP depletion luminescence. For orientation: Kinase-Glo reads ATP consumption through a luciferase reaction.
Calcium-dependent protein kinase 1 (Plasmodium falciparum (isolate 3D7)), sequence (P62344 whole entry, looked up): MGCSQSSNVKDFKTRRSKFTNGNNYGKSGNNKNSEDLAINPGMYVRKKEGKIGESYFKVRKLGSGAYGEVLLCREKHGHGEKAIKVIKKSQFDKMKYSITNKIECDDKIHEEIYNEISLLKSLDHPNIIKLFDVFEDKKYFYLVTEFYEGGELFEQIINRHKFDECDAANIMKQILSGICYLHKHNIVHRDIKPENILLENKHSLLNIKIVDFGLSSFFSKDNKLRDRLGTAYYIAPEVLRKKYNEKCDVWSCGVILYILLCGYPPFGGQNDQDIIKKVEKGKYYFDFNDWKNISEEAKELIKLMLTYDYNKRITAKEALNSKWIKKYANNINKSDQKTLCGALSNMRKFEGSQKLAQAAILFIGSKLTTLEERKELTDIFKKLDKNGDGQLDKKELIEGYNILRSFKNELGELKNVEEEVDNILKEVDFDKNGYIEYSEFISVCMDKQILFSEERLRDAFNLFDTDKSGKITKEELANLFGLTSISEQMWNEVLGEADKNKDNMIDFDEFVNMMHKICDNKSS
Assay [6] addresses Plasmodium falciparum protein kinase 6 (PK6, PF3D7_1337100) (UniProt Q8IDW1). Kind of assay: PfPK6 kinase inhibitors, biochemical, TCAMS library (AID 1159586). The following applies: recombinant PfPK6, Kinase-Glo ATP depletion luminescence.
The target of assay [7] is Protein kinase 7 (PK7), Plasmodium falciparum 3D7 (PF3D7_0213400) (UniProt Q7YTF7). Kind of assay: inhibition of Plasmodium PK7 catalytic activity – biochemical, TCAMS antimalarial set, Kinase-Glo luminescence (AID 1159587). The following applies: recombinant PfPK7, Kinase-Glo ATP depletion luminescence.
Protein kinase 7 (PK7), Plasmodium falciparum 3D7 (PF3D7_0213400), sequence (Q7YTF7 1-343): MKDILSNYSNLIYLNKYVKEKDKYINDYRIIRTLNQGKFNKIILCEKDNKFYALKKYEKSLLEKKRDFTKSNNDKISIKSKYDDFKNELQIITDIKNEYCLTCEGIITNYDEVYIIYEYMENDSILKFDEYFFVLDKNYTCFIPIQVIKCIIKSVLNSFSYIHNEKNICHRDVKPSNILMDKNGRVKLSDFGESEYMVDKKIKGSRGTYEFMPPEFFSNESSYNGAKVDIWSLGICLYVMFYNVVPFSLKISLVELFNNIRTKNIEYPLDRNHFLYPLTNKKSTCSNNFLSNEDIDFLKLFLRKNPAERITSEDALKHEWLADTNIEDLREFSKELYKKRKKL
Assay [8] concerns the target Calcium-dependent protein kinase 4 (Plasmodium falciparum (isolate 3D7)) (UniProt Q8IBS5). The assay is described as follows: PfCDPK4 kinase inhibitors, biochemical, TCAMS library (AID 1159588; cut-off not given, nearly all actives have IC50 up to about 0.91 µM). The following applies: recombinant PfCDPK4, Kinase-Glo ATP depletion luminescence.

Calcium-dependent protein kinase 4 (Plasmodium falciparum (isolate 3D7)), sequence (Q8IBS5 whole entry, looked up): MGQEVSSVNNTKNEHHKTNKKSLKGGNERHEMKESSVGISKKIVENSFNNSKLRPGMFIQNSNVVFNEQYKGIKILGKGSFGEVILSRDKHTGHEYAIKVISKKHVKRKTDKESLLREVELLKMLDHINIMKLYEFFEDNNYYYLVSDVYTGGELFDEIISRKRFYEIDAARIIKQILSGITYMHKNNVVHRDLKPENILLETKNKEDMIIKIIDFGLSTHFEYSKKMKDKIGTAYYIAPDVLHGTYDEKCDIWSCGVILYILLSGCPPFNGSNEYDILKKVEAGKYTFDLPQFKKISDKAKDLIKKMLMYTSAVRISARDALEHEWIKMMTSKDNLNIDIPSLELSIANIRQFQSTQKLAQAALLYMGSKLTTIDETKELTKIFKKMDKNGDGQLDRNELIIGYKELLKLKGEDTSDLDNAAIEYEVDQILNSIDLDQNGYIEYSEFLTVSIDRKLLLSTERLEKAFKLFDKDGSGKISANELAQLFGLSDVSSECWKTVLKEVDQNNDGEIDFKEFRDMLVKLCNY
L-lactate dehydrogenase (Plasmodium falciparum (isolate CDC / Honduras)), sequence (Q27743 whole entry, looked up): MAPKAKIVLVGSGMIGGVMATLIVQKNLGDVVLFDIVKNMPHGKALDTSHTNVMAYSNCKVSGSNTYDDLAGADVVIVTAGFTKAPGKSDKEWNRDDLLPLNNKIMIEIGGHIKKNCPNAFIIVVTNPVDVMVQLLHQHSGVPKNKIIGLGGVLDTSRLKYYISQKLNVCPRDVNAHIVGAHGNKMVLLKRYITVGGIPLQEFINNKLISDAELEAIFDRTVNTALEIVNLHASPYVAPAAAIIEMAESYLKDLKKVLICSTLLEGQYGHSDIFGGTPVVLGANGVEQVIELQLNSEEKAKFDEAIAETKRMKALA
Plasmodium falciparum protein kinase 6 (PK6, PF3D7_1337100), sequence (Q8IDW1 1-305): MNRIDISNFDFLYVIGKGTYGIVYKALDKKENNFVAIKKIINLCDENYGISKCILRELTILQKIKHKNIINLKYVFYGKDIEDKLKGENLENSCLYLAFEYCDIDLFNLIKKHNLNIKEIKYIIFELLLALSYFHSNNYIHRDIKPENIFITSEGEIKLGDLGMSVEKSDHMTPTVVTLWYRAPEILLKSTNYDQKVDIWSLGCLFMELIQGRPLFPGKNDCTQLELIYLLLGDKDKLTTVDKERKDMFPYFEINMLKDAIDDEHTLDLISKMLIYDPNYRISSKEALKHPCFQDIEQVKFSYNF

Consider `COc1ccc(S(=O)(=O)Nc2cc(Br)cc3c2OCCC3)cc1N1CCN(C(=O)C(Cl)(Cl)Cl)CC1`, for which the growth inhibition is 51% (active) in assay [1] and 90% (active) in assay [4]. Further, the inhibition in assay [2] was 4%; in assay [3], -2%. Moreover, the result in assay [5], in assay [6], in assay [7] and in assay [8] was inactive.

For `COc1ccccc1NC(=O)Nc1ccc(-c2cccc(-c3nc4ccccc4[nH]3)c2)cc1`, the growth inhibition in assay [1] was 25%; in assay [4], 101% (active). For the same compound, the figures for the inhibition in assay [2] and in assay [3] were 42% and 0%, respectively. Further, the result in assay [5], in assay [6], in assay [7] and in assay [8] was inactive.

For the compound `COc1ccc(CN2CCCN(Cc3cccc(NC(=O)c4ccc(-c5ccccc5)cc4)c3)CC2)cc1`, the growth inhibition in assay [1] was 24%; in assay [4] it was 94% (active). Moreover, the inhibition in assay [2] is 37%; in assay [3], 1%. In addition, the outcome in assay [5], in assay [6], in assay [7] and in assay [8] was inactive.

For the compound `CNCCNCc1ccc(-c2ccc(-c3nc4ccc(C(F)(F)F)cc4[nH]3)s2)cc1`, the growth inhibition is 100% (active) in assay [1] and 99% (active) in assay [4]. The inhibition in assay [2] is 30%; in assay [3], -2%. For the same compound, the result in assay [5], in assay [6], in assay [7] and in assay [8] was inactive.

As to `O=C(Nc1ccc2c(c1)CCN2C1CCN(Cc2ccc(F)cc2Cl)C1)c1ccco1` (stereo not drawn), the growth inhibition was 96% (active) in assay [1] and 97% (active) in assay [4]. Further, the inhibition was 4% in assay [2] and 2% in assay [3]. In addition, the outcome in assay [5], in assay [6], in assay [7] and in assay [8] was inactive.

On to `CCOc1ccc(Nc2nc(N)c3ccccc3n2)cc1`, for which the growth inhibition in assay [1] is 6%; in assay [4] it was 90% (active). Also, the inhibition in assay [2] was 28%; in assay [3] it was 2%. In addition, the result in assay [5], in assay [6], in assay [7] and in assay [8] was inactive.

On to `NCC1CCCN1Cc1ccc(-c2cccc(-c3nc4ccc(C(F)(F)F)cc4[nH]3)c2)cc1` (stereo not drawn), for which the values for the growth inhibition in assay [1] and in assay [4] were 97% (active) and 99% (active), respectively. Moreover, the figures for the inhibition in assay [2] and in assay [3] were 24% and 1%, respectively. Moreover, the result in assay [5], in assay [6], in assay [7] and in assay [8] was inactive.

For `COc1ccc(CCNCCCCCCNCCc2ccc(-c3ccccc3)cc2)cc1OC`, the growth inhibition in assay [1] was 35%; in assay [4] it was 99% (active). For the same compound, the inhibition in assay [2] is 100% (active); in assay [3], 1%. Besides, the result in assay [5], in assay [6], in assay [7] and in assay [8] was inactive.

Take `Cc1cc(CNCC(CCNc2cc(=O)c3ccccc3[nH]2)NCc2cc(Br)cc(Br)c2)oc1C` (stereo not drawn): the growth inhibition in assay [1] is 85% (active); in assay [4], 98% (active). For the same compound, the inhibition in assay [2] is 4%; in assay [3] it was 2%. In addition, the outcome in assay [5], in assay [6], in assay [7] and in assay [8] was inactive.

With `COc1cccc(Nc2nc(C)cc(NCc3ccc(-c4c(C)noc4C)cc3)n2)c1`, the growth inhibition was 42% in assay [1] and 98% (active) in assay [4]. In addition, the results for the inhibition in assay [2] and in assay [3] were 33% and -1%, respectively. The result in assay [5], in assay [6], in assay [7] and in assay [8] was inactive.

Turning to `COc1ccc2ncc(Cl)c(CCN3C[C@H](CNCc4ccc5c(n4)NC(=O)CS5)[C@H](O)C3)c2n1`, the growth inhibition was 16% in assay [1] and 94% (active) in assay [4]. The inhibition in assay [2] is 2%; in assay [3] it was 3%. Also, the result in assay [5], in assay [6], in assay [7] and in assay [8] was inactive.

`O=C(NCCCCCN1CCC(c2c[nH]c3ccccc23)CC1)Nc1ccc(Br)cc1`: the growth inhibition is -4% in assay [1] and 91% (active) in assay [4]. The inhibition is 24% in assay [2] and 1% in assay [3]. For the same compound, the outcome in assay [5], in assay [6], in assay [7] and in assay [8] was inactive.

As for `CC1CC(NCCCNc2cc(=O)c3ccccc3[nH]2)c2c1cc(Cl)c(Cl)c2Cl` (stereo not drawn), the growth inhibition is 70% (active) in assay [1] and 98% (active) in assay [4]. Also, the inhibition in assay [2] is 1%; in assay [3] it was 3%. For the same compound, the result in assay [5], in assay [6], in assay [7] and in assay [8] was inactive.

Turning to `Cc1cc(C2CCN(CCCCNC(=O)c3ccc(-c4ccc(C(F)(F)F)cc4)cc3)CC2)c(C)cc1OCC(N)=O`, the growth inhibition was 44% in assay [1] and 91% (active) in assay [4]. Moreover, the results for the inhibition in assay [2] and in assay [3] were 34% and -7%, respectively. Besides, the outcome in assay [5], in assay [6], in assay [7] and in assay [8] was inactive.

For the compound `CC(C)Sc1nc2c(c(=O)n1CCc1ccccc1)C1(CCCC1)Cc1ccccc1-2`, the growth inhibition is 88% (active) in assay [1] and 102% (active) in assay [4]. In addition, the inhibition in assay [2] is -3%; in assay [3], -4%. Besides, the outcome in assay [5], in assay [6], in assay [7] and in assay [8] was inactive.

Turning to `CC(C)N(Cc1ccc(-c2ccc(C(F)(F)F)cc2)cc1)C(=O)Cn1c(CCc2cccc(F)c2F)cc(=O)c2ccc(CCCN3CCCCC3)cc21`, the growth inhibition in assay [1] is 82% (active); in assay [4] it was 100% (active). Also, the figures for the inhibition in assay [2] and in assay [3] were 99% (active) and 7%, respectively. Moreover, the outcome in assay [5], in assay [6], in assay [7] and in assay [8] was inactive.

On to `O=C(NCc1cccc(C(F)(F)F)c1)C(c1cc2ccccc2o1)N1CCN(C(c2ccccc2)c2ccccc2)CC1` (stereo not drawn), for which the growth inhibition in assay [1] was 80% (active); in assay [4] it was 91% (active). The results for the inhibition in assay [2] and in assay [3] were -4% and 0%, respectively. Further, the outcome in assay [5], in assay [6], in assay [7] and in assay [8] was inactive.

In the case of `CCCOC(=O)c1ccc(OCCCON2C(N)=NC(N)=NC2(C)C)cc1`, the growth inhibition was 97% (active) in assay [1] and 95% (active) in assay [4]. Moreover, the inhibition in assay [2] is 61% (active); in assay [3], 6%. Moreover, the result in assay [5], in assay [6], in assay [7] and in assay [8] was inactive.

For the compound `C[C@@H](Oc1cc(-n2cnc3cc(SCCN4CCN(C)CC4)ccc32)sc1C(N)=O)c1ccccc1Cl`, the growth inhibition in assay [1] was 65% (active); in assay [4], 90% (active). For the same compound, the values for the inhibition in assay [2] and in assay [3] were 46% and -1%, respectively. The result in assay [5], in assay [6], in assay [7] and in assay [8] was inactive.

On to `CC(=O)Nc1cccc(C(=O)Nc2nc3ccc(-c4cc(=O)[nH]c(Nc5ccccc5Cl)n4)cc3[nH]2)c1`, for which the figures for the growth inhibition in assay [1] and in assay [4] were 62% (active) and 99% (active), respectively. In addition, the inhibition in assay [2] was -2%; in assay [3] it was 6%. Further, the result in assay [5], in assay [6], in assay [7] and in assay [8] was inactive.

In the case of `CS(=O)(=O)c1ccc(CNCc2ccc(-c3cccc(-c4nc5ccc(C(F)(F)F)cc5[nH]4)c3)cc2)cc1`, the growth inhibition was 100% (active) in assay [1] and 102% (active) in assay [4]. Besides, the results for the inhibition in assay [2] and in assay [3] were 54% (active) and 8%, respectively. Also, the outcome in assay [5], in assay [6], in assay [7] and in assay [8] was inactive.

The inhibition is the relative decrease from the control value, in per cent.
